# About 7,900 targets were measured; listed, in parts, are those with a hit and a random draw of the rest. About 0.6% of all pairs of compound and target were hits. Unmarked numbers belong to inactive results.
# How the values were obtained:
# Test in all cases: log2 fold change, soluble protein after heating vs DMSO (PISA); higher = thermal stabilisation; K562 cells, 10 uM, 30 min; active = over 0.2 and 3.5 SD of the protein, either way, in both replicates (recomputed)
# [1] = compound: NC(=O)Nc1cc(-c2cccc(F)c2)sc1C(=O)N[C@H]1CCCNC1
# Outline: (§1)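 Soluble protein was defined as the supernatant after 21,000xg for 90 min. It came from K562 cells at 2×10^6 cells/mL given 10 μM compound for 30 min, heated in aliquots for 3 min across 48°C-58°C, pooled, and extracted in PBS with 0.5% NP-40 at 4°C, and was quantified by TMTpro 16plex LC-MS/MS with equalised channel sums. Thermal stability against control samples, from duplicates, is reported as log2 fold change.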
# [2] = compound: NC(=O)c1cnc(N[C@@H]2CCCC[C@@H]2N)nc1Nc1cccc(-n2nccn2)c1
# Outline: as §1
# [3] = compound: NC1(c2ccc(-c3nc4ccn5c(=O)[nH]nc5c4cc3-c3ccccc3)cc2)CCC1
# Outline: as §1
# [4] = compound: NCC(=O)Nc1ccc(-n2nc(C(F)(F)F)cc2-c2ccc3c(ccc4ccccc43)c2)cc1
# Outline: as §1
# [5] = compound: Nc1ccccc1NC(=O)c1ccc(CNC(=O)OCc2cccnc2)cc1 [entinostat]
# Outline: as §1
# [6] = compound: O=C(CCCCCCC(=O)Nc1ccccc1)NO [vorinostat]
# Outline: as §1
# [7] = compound: O=C(CCCCCCNC(=O)c1cnc(N(c2ccccc2)c2ccccc2Cl)nc1)NO [citarinostat]
# Outline: as §1
# [8] = compound: O=C(O)c1ccc2c(c1)nc(Nc1cccc(Cl)c1)c1ccncc12 [silmitasertib]
# Outline: as §1
# [9] = compound: O=C1NC(=O)C(c2cnc3ccccn23)=C1c1cn2c3c(cc(F)cc13)CN(C(=O)N1CCCCC1)CC2
# Outline: as §1
# [10] = compound: c1cc(OCCN2CCCCC2)cc(-c2n[nH]c3ccc(-c4nnc[nH]4)cc23)c1
# Outline: as §1
# UniProt Q13418, sequence (Q13418 whole entry, looked up): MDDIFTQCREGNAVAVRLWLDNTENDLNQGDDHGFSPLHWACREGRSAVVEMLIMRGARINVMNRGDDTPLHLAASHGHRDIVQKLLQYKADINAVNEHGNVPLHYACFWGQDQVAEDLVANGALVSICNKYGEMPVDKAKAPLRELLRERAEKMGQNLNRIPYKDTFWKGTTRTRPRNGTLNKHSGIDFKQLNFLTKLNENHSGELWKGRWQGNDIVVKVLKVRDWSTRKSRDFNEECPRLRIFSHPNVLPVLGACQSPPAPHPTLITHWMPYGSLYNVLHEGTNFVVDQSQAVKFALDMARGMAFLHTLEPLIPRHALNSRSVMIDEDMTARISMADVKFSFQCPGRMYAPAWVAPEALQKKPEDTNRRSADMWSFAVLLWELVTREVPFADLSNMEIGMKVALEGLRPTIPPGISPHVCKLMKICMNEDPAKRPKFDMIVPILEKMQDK
# UniProt Q9H3U5, sequence (Q9H3U5 whole entry, looked up): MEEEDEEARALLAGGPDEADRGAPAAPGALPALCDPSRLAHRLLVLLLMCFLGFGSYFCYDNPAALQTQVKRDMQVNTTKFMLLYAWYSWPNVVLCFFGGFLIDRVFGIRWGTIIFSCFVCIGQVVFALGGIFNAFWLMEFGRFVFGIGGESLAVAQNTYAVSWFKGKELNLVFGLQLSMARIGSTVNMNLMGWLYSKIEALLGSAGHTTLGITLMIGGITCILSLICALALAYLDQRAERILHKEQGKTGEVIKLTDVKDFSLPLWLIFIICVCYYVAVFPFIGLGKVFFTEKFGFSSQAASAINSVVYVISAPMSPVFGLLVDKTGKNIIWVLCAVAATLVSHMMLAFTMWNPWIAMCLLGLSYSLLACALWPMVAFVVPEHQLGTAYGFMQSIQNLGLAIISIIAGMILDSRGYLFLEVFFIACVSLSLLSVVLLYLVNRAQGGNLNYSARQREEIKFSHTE
# UniProt Q9NQG6, sequence (Q9NQG6 whole entry, looked up): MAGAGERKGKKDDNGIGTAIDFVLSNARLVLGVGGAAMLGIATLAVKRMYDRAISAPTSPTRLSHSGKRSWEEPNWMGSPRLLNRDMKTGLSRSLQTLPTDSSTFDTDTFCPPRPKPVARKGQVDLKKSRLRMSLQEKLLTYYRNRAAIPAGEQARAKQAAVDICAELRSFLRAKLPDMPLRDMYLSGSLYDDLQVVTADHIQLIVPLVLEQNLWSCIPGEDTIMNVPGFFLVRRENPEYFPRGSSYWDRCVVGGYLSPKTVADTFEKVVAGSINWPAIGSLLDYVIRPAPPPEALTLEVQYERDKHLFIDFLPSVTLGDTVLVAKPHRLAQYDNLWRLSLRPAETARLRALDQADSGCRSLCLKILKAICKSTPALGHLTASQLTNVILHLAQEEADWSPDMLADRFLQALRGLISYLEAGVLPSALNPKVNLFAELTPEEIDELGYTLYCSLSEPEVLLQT
# UniProt Q8IW41, sequence (Q8IW41 whole entry, looked up): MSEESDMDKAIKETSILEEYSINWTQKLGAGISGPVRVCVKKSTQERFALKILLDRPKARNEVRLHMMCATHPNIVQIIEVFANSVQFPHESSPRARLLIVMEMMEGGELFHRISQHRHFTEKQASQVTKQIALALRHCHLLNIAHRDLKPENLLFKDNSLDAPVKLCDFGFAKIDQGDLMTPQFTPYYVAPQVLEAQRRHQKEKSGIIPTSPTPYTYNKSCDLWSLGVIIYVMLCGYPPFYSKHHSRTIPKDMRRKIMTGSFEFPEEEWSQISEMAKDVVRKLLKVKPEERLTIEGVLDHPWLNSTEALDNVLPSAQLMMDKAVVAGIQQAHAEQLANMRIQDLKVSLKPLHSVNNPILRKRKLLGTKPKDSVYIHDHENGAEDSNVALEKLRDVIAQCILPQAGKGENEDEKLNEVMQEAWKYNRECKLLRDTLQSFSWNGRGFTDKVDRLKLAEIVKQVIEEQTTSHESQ
# UniProt Q9UPY8, sequence (Q9UPY8 whole entry, looked up): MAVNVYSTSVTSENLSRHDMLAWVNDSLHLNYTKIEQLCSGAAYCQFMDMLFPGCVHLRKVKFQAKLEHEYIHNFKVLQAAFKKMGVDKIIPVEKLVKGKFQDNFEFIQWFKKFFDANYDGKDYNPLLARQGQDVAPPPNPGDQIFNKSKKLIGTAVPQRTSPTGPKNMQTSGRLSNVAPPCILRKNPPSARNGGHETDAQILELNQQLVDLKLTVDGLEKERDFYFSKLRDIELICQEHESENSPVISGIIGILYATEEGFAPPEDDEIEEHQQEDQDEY
# UniProt Q07666, sequence (Q07666 whole entry, looked up): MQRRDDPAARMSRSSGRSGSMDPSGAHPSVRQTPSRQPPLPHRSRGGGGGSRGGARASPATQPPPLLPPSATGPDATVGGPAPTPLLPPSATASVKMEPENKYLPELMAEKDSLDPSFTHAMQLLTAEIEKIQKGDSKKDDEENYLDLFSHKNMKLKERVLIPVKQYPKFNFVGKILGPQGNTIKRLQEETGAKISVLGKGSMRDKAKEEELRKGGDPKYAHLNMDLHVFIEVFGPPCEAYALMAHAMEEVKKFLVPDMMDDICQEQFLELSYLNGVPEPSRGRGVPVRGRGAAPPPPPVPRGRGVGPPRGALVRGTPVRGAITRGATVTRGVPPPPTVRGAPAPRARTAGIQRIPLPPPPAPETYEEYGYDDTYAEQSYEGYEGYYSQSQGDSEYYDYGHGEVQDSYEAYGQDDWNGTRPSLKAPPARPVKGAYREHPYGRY
# UniProt O00629, sequence (O00629 whole entry, looked up): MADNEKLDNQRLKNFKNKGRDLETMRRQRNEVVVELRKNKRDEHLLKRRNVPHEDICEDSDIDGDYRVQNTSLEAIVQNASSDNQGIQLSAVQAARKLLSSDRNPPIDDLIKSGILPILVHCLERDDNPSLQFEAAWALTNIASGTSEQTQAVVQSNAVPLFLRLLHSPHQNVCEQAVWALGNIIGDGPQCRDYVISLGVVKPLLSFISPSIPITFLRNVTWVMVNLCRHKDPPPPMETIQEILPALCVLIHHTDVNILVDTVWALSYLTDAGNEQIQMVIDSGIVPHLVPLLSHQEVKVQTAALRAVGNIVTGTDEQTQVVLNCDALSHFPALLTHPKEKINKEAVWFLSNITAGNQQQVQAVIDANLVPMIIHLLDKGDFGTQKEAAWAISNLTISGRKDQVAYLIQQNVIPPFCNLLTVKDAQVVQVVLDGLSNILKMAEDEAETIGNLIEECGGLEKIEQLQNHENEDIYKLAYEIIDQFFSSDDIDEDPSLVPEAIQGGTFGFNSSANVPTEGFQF
# UniProt Q9UI26, sequence (Q9UI26 whole entry, looked up): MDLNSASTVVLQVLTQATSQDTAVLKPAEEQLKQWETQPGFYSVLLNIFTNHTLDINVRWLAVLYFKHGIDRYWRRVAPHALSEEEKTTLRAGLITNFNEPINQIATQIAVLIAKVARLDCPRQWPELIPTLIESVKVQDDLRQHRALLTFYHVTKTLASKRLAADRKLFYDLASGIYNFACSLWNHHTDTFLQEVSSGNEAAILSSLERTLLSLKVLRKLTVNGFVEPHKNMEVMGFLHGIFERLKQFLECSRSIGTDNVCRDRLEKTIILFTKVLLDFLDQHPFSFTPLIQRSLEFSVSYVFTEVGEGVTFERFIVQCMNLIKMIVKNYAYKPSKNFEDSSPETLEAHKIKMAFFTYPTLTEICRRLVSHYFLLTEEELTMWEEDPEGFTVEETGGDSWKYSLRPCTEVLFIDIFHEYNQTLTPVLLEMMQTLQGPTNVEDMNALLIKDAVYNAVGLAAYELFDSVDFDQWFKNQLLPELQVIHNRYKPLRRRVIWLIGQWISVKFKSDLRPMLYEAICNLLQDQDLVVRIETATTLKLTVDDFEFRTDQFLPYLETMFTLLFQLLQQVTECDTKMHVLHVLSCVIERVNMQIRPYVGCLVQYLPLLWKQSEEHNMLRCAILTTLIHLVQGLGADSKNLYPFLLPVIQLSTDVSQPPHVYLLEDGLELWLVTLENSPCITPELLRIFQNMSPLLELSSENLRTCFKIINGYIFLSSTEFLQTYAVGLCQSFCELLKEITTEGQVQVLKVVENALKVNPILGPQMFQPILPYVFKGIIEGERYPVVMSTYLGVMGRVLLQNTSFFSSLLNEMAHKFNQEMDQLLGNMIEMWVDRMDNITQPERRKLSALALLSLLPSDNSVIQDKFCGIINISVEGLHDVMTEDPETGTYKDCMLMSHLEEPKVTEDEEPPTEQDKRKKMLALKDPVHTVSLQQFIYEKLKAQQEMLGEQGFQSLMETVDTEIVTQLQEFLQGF
# UniProt Q8IWA4, sequence (Q8IWA4 whole entry, looked up): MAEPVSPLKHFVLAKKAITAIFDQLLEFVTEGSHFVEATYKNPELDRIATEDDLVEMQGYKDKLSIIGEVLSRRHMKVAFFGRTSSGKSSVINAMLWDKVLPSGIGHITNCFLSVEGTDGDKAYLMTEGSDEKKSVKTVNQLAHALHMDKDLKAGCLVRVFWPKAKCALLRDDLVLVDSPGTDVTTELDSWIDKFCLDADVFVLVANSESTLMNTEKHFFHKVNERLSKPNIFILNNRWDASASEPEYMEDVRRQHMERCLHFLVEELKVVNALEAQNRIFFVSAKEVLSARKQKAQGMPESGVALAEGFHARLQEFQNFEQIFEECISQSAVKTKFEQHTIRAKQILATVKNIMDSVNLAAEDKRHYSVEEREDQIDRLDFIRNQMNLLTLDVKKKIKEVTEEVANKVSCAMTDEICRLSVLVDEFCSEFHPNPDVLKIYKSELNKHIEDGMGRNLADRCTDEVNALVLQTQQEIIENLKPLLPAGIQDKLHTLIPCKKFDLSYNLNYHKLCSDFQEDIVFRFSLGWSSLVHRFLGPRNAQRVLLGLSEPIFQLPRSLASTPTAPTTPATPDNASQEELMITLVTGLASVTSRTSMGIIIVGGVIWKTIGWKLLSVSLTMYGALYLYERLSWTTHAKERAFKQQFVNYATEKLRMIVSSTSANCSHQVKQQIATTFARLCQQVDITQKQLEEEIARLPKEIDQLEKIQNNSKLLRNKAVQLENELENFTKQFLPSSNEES
# UniProt P10620, sequence (P10620 whole entry, looked up): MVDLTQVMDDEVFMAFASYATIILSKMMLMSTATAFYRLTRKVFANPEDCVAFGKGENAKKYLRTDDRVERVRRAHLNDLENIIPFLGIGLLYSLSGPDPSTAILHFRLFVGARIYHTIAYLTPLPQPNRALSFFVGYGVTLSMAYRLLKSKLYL
Target,log2 fold change [1],log2 fold change [2],log2 fold change [3],log2 fold change [4],log2 fold change [5],log2 fold change [6],log2 fold change [7],log2 fold change [8],log2 fold change [9],log2 fold change [10]
KSR1 (UniProt Q8IVT5),-0.333,-0.049,0.236,-0.111,0.044,0.013,0.045,-0.279,-0.118,-0.193
MIEF1 (UniProt Q9NQG6),-0.001,-0.14,-0.215,-0.034,0.056,0.019,0.073,0.006,0.031,-0.01
MFSD1 isoform 6 (UniProt Q9H3U5),0.02,-0.066,-0.308 (active),-0.098,-0.019,-0.053,0.03,-0.008,0.067,0.043
ITPRIP (UniProt Q8IWB1),-0.041,-0.031,-0.373 (active),-0.021,-0.01,-0.08,-0.076,-0.009,0.019,-0.06
MAPKAPK5 (UniProt Q8IW41),0.382 (active),0.029,-0.051,-0.009,0.027,0.053,-0.003,-0.044,-0.078,0.213
MGST1 (UniProt P10620),-0.025,-0.024,-0.035,0.163,0.031,0.027,-0.065,0.036,-0.086,0.122
MICU2 (UniProt Q8IYU8),-0.095,-0.075,-0.121,-0.006,-0.014,0.073,0.042,0.076,0.04,-0.141
MAP4 (UniProt P27816),0.039,0.002,0.04,0.025,-0.015,-0.013,-0.007,-0.018,0.003,-0.014
KIF3B (UniProt O15066),-0.016,-0.029,-0.091,-0.128,-0.016,-0.179,0.053,-0.086,-0.112,0.215
MFN1 (UniProt Q8IWA4),-0.072,-0.171,-0.01,-0.224,0.034,0.021,0.034,0.102,-0.009,0.02
MEAK7 (UniProt Q6P9B6),-0.011,-0.117,-0.122,-0.025,0.027,0.069,0.053,-0.028,-0.021,0.016
KMT2C isoform 3 (UniProt Q8NEZ4),-0.021,0.046,-0.756 (active),-0.006,-0.03,0.19,0.104,-0.052,-0.094,-0.076
MAP2K3 isoform 3 (UniProt P46734),-0.04,-0.018,-0.14,-0.025,0.068,0.02,-0.126,-0.024,-0.188,-0.052
KHDRBS1 (UniProt Q07666),-0.013,-0.038,-0.009,-0.034,-0.025,0.037,0.099,0.018,0.039,-0.064
IPO11 isoform 2 (UniProt Q9UI26),-0.004,-0.074,-0.113,-0.039,0.022,0.027,0.048,0.032,-0.027,0.005
IPO9 (UniProt Q96P70),0.059,-0.072,-0.07,0.003,0.022,0.041,0.061,0.164,0.048,-0.035
LPIN3 isoform 2 (UniProt Q9BQK8),0.014,-0.027,-0.044,0.041,-0.006,0.011,0.001,-0.116,-0.054,-0.142
MAIP1 (UniProt Q8WWC4),-0.061,-0.06,-0.129,-0.009,-0.015,0.017,0.076,-0.012,-0.085,-0.012
ILK (UniProt Q13418),-0.236,-0.125,-0.07,-0.095,-0.149,0.083,-0.006,-0.003,-0.036,-0.048
KPNA4 (UniProt O00629),-0.06,-0.054,-0.072,-0.053,-0.01,0.019,0.051,0.065,-0.017,-0.111
MAPRE3 (UniProt Q9UPY8),-0.002,-0.053,-0.112,-0.052,0.066,0.002,0.049,0.004,-0.087,-0.04
KDM3B (UniProt Q7LBC6),-0.051,-0.033,-0.114,-0.088,0.027,0.069,0.098,0.056,-0.064,-0.023
LAMP2 (UniProt P13473),-0.013,0.043,-0.122,0.055,-0.045,0.083,0.158,0.005,0.065,-0.11
LRPPRC (UniProt P42704),-0.249,-0.291,-0.676,-0.272,0.479,0.289,0.203,0.033,-0.383,-0.128
IPO7 (UniProt O95373),0.024,-0.099,-0.145,-0.069,0.036,0.055,0.056,0.015,-0.004,-0.09
INPP1 (UniProt P49441),-0.11,-0.035,-0.108,-0.036,-0.089,-0.066,0.024,-0.042,0.023,-0.039
METTL18 (UniProt O95568),-0.028,0.008,-0.034,0.023,-0.02,0.041,-0.046,0.03,0,-0.016

# — the supplement of paper PMC10849652
